Rows were chosen to be rich in hits. Some 0.45% of all compounds tested hit in one or more screens of this group.
USP1-UAF1 inh: USP1/UAF1 (human) deubiquitinase inhibition | AID 743255 | recombinant USP1/UAF1, Ub-Rhodamine cleavage fluorescence | 390,000 compounds, 0.23% hits | Potency, µM (series often up to 57.1 µM), hits mostly inhibitors; also: nearly all actives have a fitted effect of over 60% in size
Target sequence (O94782 whole entry, looked up): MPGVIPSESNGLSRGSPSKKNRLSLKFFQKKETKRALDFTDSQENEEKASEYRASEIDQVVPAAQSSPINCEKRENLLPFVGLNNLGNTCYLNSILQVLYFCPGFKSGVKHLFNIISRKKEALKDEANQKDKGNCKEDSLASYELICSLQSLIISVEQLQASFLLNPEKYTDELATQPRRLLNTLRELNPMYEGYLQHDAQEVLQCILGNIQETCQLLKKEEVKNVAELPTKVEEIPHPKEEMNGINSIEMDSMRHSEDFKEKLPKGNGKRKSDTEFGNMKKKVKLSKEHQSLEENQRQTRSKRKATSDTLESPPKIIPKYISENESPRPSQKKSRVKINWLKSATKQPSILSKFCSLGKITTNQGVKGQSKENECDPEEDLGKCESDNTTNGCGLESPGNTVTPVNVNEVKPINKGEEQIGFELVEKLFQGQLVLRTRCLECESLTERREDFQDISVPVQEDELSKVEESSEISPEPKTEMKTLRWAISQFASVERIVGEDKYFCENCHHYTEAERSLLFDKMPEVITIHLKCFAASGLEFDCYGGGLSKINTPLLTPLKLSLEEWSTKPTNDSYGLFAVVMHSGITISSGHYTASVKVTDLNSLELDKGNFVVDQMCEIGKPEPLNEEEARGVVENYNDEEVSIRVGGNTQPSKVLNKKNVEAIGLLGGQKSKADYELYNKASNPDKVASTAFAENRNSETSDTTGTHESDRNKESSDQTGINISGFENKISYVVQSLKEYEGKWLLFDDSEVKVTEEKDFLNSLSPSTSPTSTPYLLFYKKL
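In this screen, compounds sit with the deubiquitinase complex (1nM) for 15 min at room temperature before Ub-Rho is added at 150nM final. Fluorescence rise is then followed for 6 reads every 60 seconds.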
USP2a inh: inhibitors of human ubiquitin-specific protease USP2a. AID 463254. 330,000 compounds, 0.01% hits. USP2 core, Ub-CHOP2 coupled fluorogenic reporter, 485/531. Potency, µM (series often up to 38.3 µM), hits mostly inhibitors. O75604
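USP2 core (10nM final) preincubated 30min RT with compound in 20mM Tris-HCl pH 8.0, 2mM CaCl2, 2mM beta-mercaptoethanol, 0.05% CHAPS; 25nM Ub-CHOP2 plus 25nM reporter substrate added, fluorescence (Ex485/Em531) read after 60min.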
EPAC2 antagonist: antagonists of human EPAC2. Q8WZA2. EPAC2 GEF exchange of Rap1B-BODIPY-GDP, fluorescence. Potency, µM (titrated, usually from 114 µM), actives largely listed as inhibitors. 360,000 compounds, 0.18% hits; also: nearly all actives have a fitted effect of over 45% in size
EPAC1 antag: EPAC1 (human) antagonism | O95398 | EPAC1 GEF assay, Rap1b-BODIPY-GDP exchange fluorescence | Potency, µM (titrated, usually from 115 µM), most hits filed as inhibitors | 360,000 compounds, 0.14% hits; also: nearly all actives have a fitted effect of over 50% in size
EPAC2 agonist: EPAC2 (human) agonism; Q8WZA2; EPAC2 activation, biochemical qHTS; response scale: 100% = 6.5 mM cAMP response; Potency, µM (titrated, usually from 154 µM), hits mostly activators; 360,000 compounds, 0.079% hits; also: nearly all actives have a fitted effect of over 50% in size
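Compounds were titrated in qHTS against a Rap1B-BODIPY-GDP (250 nM) complex with EPAC2 (100 nM) and GDP (50 uM). BODIPY-GDP release tracked at 480/540 nm over 30 min at room temperature, normalized to 6.5 mM cAMP.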
EPAC1 ag: EPAC1 (human) agonism; EPAC1 agonist qHTS, biochemical assay; response scale: 100% = response to 6.5 mM cAMP; 360,000 compounds, 0.073% hits; Potency, µM (titrated, usually from 154 µM), most hits filed as activators; O95398; AID 720707; also: nearly all actives have a fitted effect of over 60% in size
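Compounds were pinned as a concentration titration into mixtures of EPAC1 (100 nM), BODIPY-GDP-loaded Rap1B (250 nM) and GDP (50 uM). After 5 min at room temperature, fluorescence was followed for 30 min; activity was scaled to 6.5 mM cAMP.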
Hits are given with their value; . = inactive; ? = inconclusive; / = no result shown; ! = not confirmed by another sample. Calls follow the shape of the dose curve; as a rule, active = well fitted curve in the direction sought with a large enough effect; inconclusive = small, poorly fitted or top-dose-only effect, or another doubt; inactive = no such curve, though single readings can be large; an effect the other way counts as inactive or inconclusive.

SMILES | USP1-UAF1 inh | USP2a inh | EPAC2 antagonist | EPAC1 antag | EPAC2 agonist | EPAC1 ag
COC(=O)[C@]12CCCCC=C1N(Cc1ccc(Cl)cc1Cl)C(=O)[C@H](CC(=O)N1CCOCC1)C2 | / | / | . | . | . | .
CC(=O)c1ccc2c(c1)C1C=CCC1C(C(=O)O)N2 (stereo not drawn) | 31.6µM | 11.2µM | . | 50.1µM | . | .
C(=N\c1ncnc2sccc12)/NOCc1ccccc1 | . | . | . | . | . | .
Cc1ccc(C(=O)c2c(C)oc3c2C(=O)C(=O)c2ccccc2-3)cc1 | 14µM | . | . | . | . | .
Cn1cc(/C=C/c2cc[n+](C)cc2)c2cc(F)ccc21 | 28µM | ? | . | . | ? | ?
CN1CCS/C1=C\C=C1/SC(=S)N(CC(=O)O)C1=O | 25µM | ? | . | . | ? | 22µM
O=C1C=C(NCc2ccccc2)c2ccccc2C1=O | 2.5µM | . | ? | ? | . | .
CC(C)OP(=O)(OC(C)C)C1(NS(=O)(=O)c2ccc(Cl)cc2)C=C(Cl)C(=O)C(Cl)=C1 | . | . | 39.8µM | . | . | .
COc1cc(Cl)cc(C(c2c(C(=O)O)[nH]c3ccccc23)c2c(C(=O)O)[nH]c3ccccc23)c1O | ? | . | . | . | . | .
CCc1ccc(CNC(=O)Cn2nc(C)c3nn(-c4ccc(Cl)cc4)c(C)c3c2=O)cc1 | . | / | / | / | / | /
COc1ccc(Cn2c(=O)c3oc4ccccc4c3n(Cc3ccccc3)c2=O)cc1 | . | / | / | / | / | /
CCN1/C(=C/C=C/c2oc3ccc(-c4ccccc4)cc3[n+]2CC)Oc2ccc(-c3ccccc3)cc21 | / | ? | . | . | 63.1µM | 39.8µM
COC(=O)c1scc(-c2ccc(C)cc2)c1S(=O)(=O)N1CCN(c2ccccc2)CC1 | . | / | / | / | / | /
S=C1Nc2ccccc2CS1 | . | / | . | . | . | .
N[C@@H](Cc1cc(I)c(Oc2ccc(O)c(I)c2)c(I)c1)C(=O)O | ? | ? | ? | 50.1µM! | . | .
O=C(Nc1cc(Br)c(O)c(Br)c1)c1cccc(NC(=O)c2ccco2)c1 | . | . | . | ? | . | .
Cc1ccc(CNc2nc(-c3ccco3)nn2C(=O)c2ccccc2[N+](=O)[O-])cc1 | . | / | / | / | / | /
Nc1sc(-c2ccccc2)cc1C(=O)N1CCN(c2ccccc2)CC1 | / | / | . | . | . | .
O=C(COCc1cc(-c2ccco2)on1)Nc1cccc(O)c1 | . | / | / | / | / | /
Cc1ccc(Cl)cc1NS(=O)(=O)c1ccc2oc(=O)c3ncn(C)c3c2c1 | . | / | / | / | / | /
Cc1c(Cl)cccc1N=Cc1ccc([N+](=O)[O-])s1 | 31.6µM | . | . | ? | . | .
CCCCCCCCN1C(=O)[C@H](CC(=O)N2CCOCC2)C[C@@]2(C(=O)OCC)CCCC=C12 | / | / | . | . | . | .
COC(=O)C1=NN(c2ccc(C)cc2)C2(S1)SC(C(C)=O)=C(C)N2c1ccccc1 (stereo not drawn) | . | . | 3.2µM | . | . | .
Cc1ccc(N=Cc2sc(O)c3ccccc23)c(C)c1 | . | . | . | . | 100µM | .
C=CCn1c(NS(=O)(=O)c2ccccc2)c(S(=O)(=O)c2ccc(C)cc2)c2nc3ccccc3nc21 | 28µM | . | ? | ? | . | .
Clc1ccc(CON/C=N/c2ncnc3sccc23)cc1 | . | . | . | . | 7.9µM | .
O=C(NCc1ccccc1)c1ccc2nc(-c3ccco3)c(-c3ccco3)nc2c1 | ? | . | . | 32µM | . | .
COC(=O)c1sc(-c2ccc(Cl)cc2)cc1NC(=O)c1ccccc1C(=O)O | . | . | . | ? | . | .
NS(=O)(=O)c1ccc(N=Nc2c[nH]c(=O)c(O)c2)cc1 | 28µM | . | . | ? | . | .
COC(=O)c1c(-c2ccccc2)oc2c1C(OCCO)CCC2 (stereo not drawn) | / | / | . | . | . | .
